Source: PubChem BioAssay AID1159580 (chemical genetic matrix, 2015)
Among all 5,500 compounds or so, about 2,000 (36%) were called active. Roughly 18% stayed inconclusive and do not appear here. Rule as the data show it: active = normalized growth mostly below about 0.91 (no sharp cut-off); inconclusive = no clear call, values can overlap the other calls; inactive = mostly above about 0.92. This is one part of the list.

Experiment: chemical genetic growth profiling, strain panel (AID 1159580);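 also: tested at 20 µM; growth read once vehicle control cultures reached saturation at 30 °C; 1 = growth at the plate median or of vehicle wells; lower values mean less growth of the strain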
Conditions: S. cerevisiae deletion strains, growth OD

Measured: normalized growth

CCOc1ccc(C(=O)c2ccc(OC)c(O)c2O)cc1
active: locus YDR195W, strain ref2 1.15 [resistant] | locus YER155C, strain BEM2 (second series), hits give low values 0.842 | locus YMR058W, strain fet3, hits give low values 0.818 | locus YNL209W, strain ssb2, hits give low values 0.909 | locus YPL051W, strain arl3, hits give low values 0.878
inactive: locus YAL021C, strain ccr4, hits give low values 0.958 | locus YAL026C, strain drs2, hits give low values 0.966 | locus YAL030W, strain snc1, hits give low values 1.02 | locus YBL061C, strain skt5, hits give low values 0.994 | locus YBR009C, strain hhf1, hits give low values 0.962 | locus YBR023C, strain chs3, hits give low values 0.977 | locus YBR171W, strain sec66, hits give low values 1.02 | locus YBR231C, strain swc5, hits give low values 0.939 | locus YBR279W, strain paf1, hits give low values 0.973 | locus YCL011C, strain gbp2, hits give low values 0.991 | locus YCL016C, strain dcc1, hits give low values 0.973 | locus YCL061C, strain MRC1, hits give low values 0.993 | locus YCL069W, strain vba3, hits give low values 1.01 | locus YCR088W, strain abp1, hits give low values 1.02 | locus YDL005C, strain med2, hits give low values 1.05 | locus YDL040C, strain nat1, hits give low values 1.01 | locus YDR001C, strain nth1, hits give low values 1.03 | locus YDR069C, strain doa4, hits give low values 0.974 | locus YDR137W, strain rgp1, hits give low values 0.913 | locus YDR159W, strain sac3, hits give low values 1.05 | locus YDR297W, strain sur2, hits give low values 1.01 | locus YDR334W, strain swr1, hits give low values 1.02 | locus YDR335W, strain msn5, hits give low values 0.993 | locus YDR392W, strain spt3, hits give low values 0.795 | locus YEL003W, strain gim4, hits give low values 0.964 | locus YEL037C, strain rad23, hits give low values 1.01 | locus YEL061C, strain CIN8 (second series), hits give low values 1.02 | locus YER015W, strain faa2, hits give low values 0.934 | locus YER016W, strain bim1, hits give low values 1.01 | locus YER111C, strain swi4, hits give low values 1.03 | locus YFR010W, strain ubp6, hits give low values 1.01 | locus YGL167C, strain pmr1, hits give low values 0.997 | locus YGL173C, strain kem1, hits give low values 0.999 | locus YGL227W, strain vid30, hits give low values 1.03 | locus YGL240W, strain doc1, hits give low values 0.982 | locus YGL253W, strain hxk2, hits give low values 1 | locus YHR013C, strain ard1, hits give low values 0.961 | locus YHR027C, strain rpn1, hits give low values 1.01 | locus YHR030C, strain SLT2, hits give low values 0.892 | locus YHR079C, strain IRE1, hits give low values 0.913 | locus YHR142W, strain chs7, hits give low values 0.963 | locus YJL092W, strain hpr5, hits give low values 1.02 | locus YJL095W, strain BCK1 (second series), hits give low values 0.987 | locus YJL095W, strain BCK1, hits give low values 0.923 | locus YJL115W, strain asf1, hits give low values 1.04 | locus YJL129C, strain trk1, hits give low values 1.04 | locus YJL154C, strain vps35, hits give low values 1.03 | locus YJL164C, strain tpk1, hits give low values 0.964 | locus YJL166W, strain qcr8, hits give low values 0.959 | locus YJL187C, strain SWE1, hits give low values 1 | locus YJR066W, strain TOR1, hits give low values 0.826 | locus YKL160W, strain elf1, hits give low values 0.951 | locus YKR026C, strain gcn3, hits give low values 1.03 | locus YKR091W, strain srl3, hits give low values 1.02 | locus YLL001W, strain dnm1, hits give low values 0.981 | locus YLL026W, hits give low values 1.03 | locus YLL041C, strain sdh2, hits give low values 1.01 | locus YLR027C, strain aat2, hits give low values 0.986 | locus YLR113W, strain HOG1, hits give low values 0.953 | locus YLR221C, strain rsa3, hits give low values 0.977 | locus YLR258W, strain gsy2, hits give low values 1 | locus YLR262C, strain YPT6 (second series), hits give low values 0.875 | locus YLR320W, strain mms22, hits give low values 0.949 | locus YLR342W, strain FKS1, hits give low values 0.958 | locus YLR357W, strain rsc2, hits give low values 0.949 | locus YLR370C, strain arc18, hits give low values 1.02 | locus YLR384C, strain iki3, hits give low values 1.02 | locus YML120C, strain ndi1, hits give low values 0.997 | locus YMR125W, strain sto1, hits give low values 1.02 | locus YMR129W, hits give low values 1.01 | locus YMR205C, strain PFK2, hits give low values 1.01 | locus YMR231W, strain pep5, hits give low values 0.992 | locus YNL071W, strain lat1, hits give low values 0.972 | locus YNL183C, strain NPR1, hits give low values 0.866 | locus YNL248C, strain rpa49, hits give low values 1.03 | locus YNL322C, strain KRE1 (second series), hits give low values 1.03 | locus YNR049C, strain mso1, hits give low values 1.06 | locus YOR001W, strain rrp6, hits give low values 0.996 | locus YOR070C, strain gyp1, hits give low values 0.989 | locus YOR080W, strain dia2, hits give low values 1.04 | locus YOR083W, strain WHI5, hits give low values 0.953 | locus YOR106W, strain vam3, hits give low values 0.892 | locus YOR231W, strain MKK1, hits give low values 0.94 | locus YOR265W, strain rbl2, hits give low values 1.01 | locus YOR270C, strain vph1, hits give low values 0.918 | locus YOR290C, strain snf2, hits give low values 0.955 | locus YPL078C, strain atp4, hits give low values 0.957 | locus YPL106C, strain sse1, hits give low values 0.957 | locus YPL240C, strain hsp82, hits give low values 1.01 | locus YPL256C, strain CLN2, hits give low values 0.954
